# Measured values: PubChem BioAssay (NCATS)
# Inconclusive results are not listed. Calls of active or inactive are those of the source. Calls come from the whole dose curve; as a rule, active = well fitted cell-killing curve with a large enough effect; inconclusive = small, poorly fitted or top-dose-only effect, or effect the other way; inactive = no such curve, though single readings can be large or run the other way.
# Experiment: Quantitative High-Throughput drug screen in 47 multiple myeloma cell lines against the NCATS MIPE library collection: VP6_DJ cell viability assay (AID 1919867); note: nearly all actives have a fitted effect of over 40% in size
# Conditions: ATP luminescence, 48 h; series mostly up to 45.8 µM
# In short: (§1)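 ATP-based CellTiter-Glo luminescence after 48 h drug exposure (37 °C, 5% CO2) of 500 myeloma cells per well. DMSO-only wells set 100% viability, media-only wells 0%; MIPE 4.0 library added by pin tool.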
# Potency is the fitted concentration of half-maximal effect.
row,SMILES,Potency
1,NC1=NC(=O)N2CC12 (stereo not drawn),14.8 µM (active)
2,COc1cc([C@@H]2c3cc4c(cc3[C@@H](O)C3COC(=O)C32)OCO4)cc(OC)c1O (stereo partly drawn),0.0526 µM (active)
3,CC1(N2CCC(n3c([C@@H]4CCCNC4)nc4ccccc43)CC2)CCCCCCC1,14.8 µM (active)
4,CCNC(=O)CC1N=C(c2ccc(Cl)cc2)c2cc(OC)ccc2-n2c(C)nnc21 (stereo not drawn),16.6 µM (active)
5,CC(=CCCC1=CCC(C2=CC(=O)OC2O)OC1O)CCC1=C(C)CCCC1(C)C (stereo not drawn),4.18 µM (active)
6,C[C@@H]1CC[C@@]2(OC1)O[C@H]1C[C@H]3[C@@H]4CC=C5C[C@@H](O[C@@H]6O[C@H](CO)[C@@H](O[C@@H]7O[C@@H](C)[C@H](O)[C@@H](O)[C@@H]7O)[C@H](O)[C@@H]6O[C@@H]6O[C@@H](C)[C@H](O)[C@@H](O)[C@@H]6O)CC[C@]5(C)[C@@H]4CC[C@]3(C)[C@@H]1[C@H]2C,2.96 µM (active)
7,CC(C)[C@H]1C(=O)N[C@H](CO)Cc2c[nH]c3cccc(c23)N1C,inactive

# Experiment: Quantitative High-Throughput drug screen in 47 multiple myeloma cell lines against the NCATS MIPE library collection: UTMC2_PLB cell viability assay (AID 1919868); note: nearly all actives have a fitted effect of over 55% in size
# Conditions: CellTiter-Glo ATP luminescence, 48 h; viability (% of DMSO control): at 45.8 µM (top of the series)
# In short: as §1
row,SMILES,Potency
1,Cc1c(N)nc([C@H](CC(N)=O)NC[C@@H](N)C(N)=O)nc1C(=O)N[C@H](C(=O)N[C@@H](C)[C@H](O)[C@@H](C)C(=O)N[C@@H](C(=O)NCCc1nc(-c2nc(C(=O)NCCC[S+](C)C)cs2)cs1)[C@@H](C)O)C(O[C@H]1O[C@H](CO)[C@H](O)[C@@H](O)[C@@H]1O[C@H]1O[C@H](CO)[C@@H](O)[C@H](OC(N)=O)[C@H]1O)c1cnc[nH]1 (stereo partly drawn),0.209 µM (active)
2,NC1CC1c1ccccc1 (stereo not drawn),inactive
3,CCOP(=O)(OCC)C(C)NC(=O)N(CCCl)N=O (stereo not drawn),inactive
4,CN(C)NC(=O)CCC(=O)O,0.0372 µM (active)
5,CCOC(=O)c1c(C(C#N)=CN)c2ccc(Cl)c(Cl)c2n1C,inactive
6,CC(C)N(CCNC(=O)CN1CCCC1=O)C(C)C,inactive
7,COc1cc([C@@H]2c3cc4c(cc3[C@@H](O)C3COC(=O)C32)OCO4)cc(OC)c1O (stereo partly drawn),0.0469 µM (active)
8,C[C@]12CC[C@H](O)CC1=CC[C@H]1[C@H]3CCC(=O)[C@@]3(C)CC[C@@H]12,inactive
9,O=C1C=CC[C@@H]2[C@H]3CCCN4CCC[C@@H](CN12)[C@@H]34,inactive
10,C[C@@H]1CC[C@@]2(OC1)O[C@H]1C[C@H]3[C@@H]4CC=C5C[C@@H](O[C@@H]6O[C@H](CO)[C@@H](O[C@@H]7O[C@@H](C)[C@H](O)[C@@H](O)[C@@H]7O)[C@H](O)[C@@H]6O[C@@H]6O[C@@H](C)[C@H](O)[C@@H](O)[C@@H]6O)CC[C@]5(C)[C@@H]4CC[C@]3(C)[C@@H]1[C@H]2C,2.64 µM (active)
11,COc1ccc2c(c1)[C@]13CCCCC1C(C2)N(C)CC3 (stereo partly drawn),inactive
